# Compound activity from PubChem BioAssay.
# Shown are actives, neighbours in structure and some others; about 28% of the full set was active somewhere.
# CYP2C9 inhib = blockers of cytochrome P450 2C9 activity – biochemical, luminescence, ADME assay, primary screen. P11712. CYP2C9 Supersomes, luciferin-H conversion. inhibition, % at 5 µM. 96,000 tested, 20% active;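 active = blocking of liver enzyme CYP2C9 beyond about 50% at 5 µM, limit read from the data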
# CYP2C19 act = human CYP2C19 activators, primary screen, biochemical, luminescence | 96,000 tested, under 10 active | recombinant CYP2C19, luciferin-H EGE luminescence; active compounds read high; 0 = fully inhibited enzyme, 1 = untreated enzyme | Cytochrome P450 2C19 (Homo sapiens), P33261 | activation factor at 5 µM | AID 1025, 2008;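 active = activation factor of at least 2 at 5 µM in the primary screen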
# Target sequence (P33261 whole entry, looked up): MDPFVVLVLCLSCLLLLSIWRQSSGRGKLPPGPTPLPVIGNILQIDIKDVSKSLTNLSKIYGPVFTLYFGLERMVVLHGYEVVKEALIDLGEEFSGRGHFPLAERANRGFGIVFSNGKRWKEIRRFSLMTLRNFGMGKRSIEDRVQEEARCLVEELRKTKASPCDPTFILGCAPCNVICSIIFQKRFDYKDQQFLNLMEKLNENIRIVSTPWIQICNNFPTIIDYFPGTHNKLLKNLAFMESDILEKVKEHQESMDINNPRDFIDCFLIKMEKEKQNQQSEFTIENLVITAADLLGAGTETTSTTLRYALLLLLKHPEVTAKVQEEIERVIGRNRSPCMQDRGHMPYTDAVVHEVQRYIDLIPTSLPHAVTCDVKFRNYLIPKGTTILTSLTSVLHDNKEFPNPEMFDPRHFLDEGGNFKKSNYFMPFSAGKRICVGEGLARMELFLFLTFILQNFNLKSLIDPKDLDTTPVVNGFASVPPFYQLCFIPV
# CYP2C9 activ = human CYP2C9 activators, primary screen, biochemical, luminescence | Cytochrome P450 2C9 (Homo sapiens), P11712 | recombinant CYP2C9, luciferin-H conversion; active compounds read high; factor 1 = untreated enzyme, 0 = blocked | activation factor at 5 µM | 96,000 tested, 1.4% active;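 active = activation factor of 2 or more for CYP2C9 at a 5 µM dose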
# Mac1 fbg inh = inhibitors of CD11b/CD18 adhesion to fibrinogen, primary screen, K562 cells, luminescence; 93,000 tested, 0.54% active; inhibition, % at 10 µM; ATPlite luminescence; Mn2+ added to activate the integrin; Integrin beta-2 (Homo sapiens) + Integrin alpha-M (Homo sapiens), P05107+P11215; AID 1497, 2009;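 active = primary inhibition of 50% or more at 10 µM, then 40% or more on retest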
# CD11b adhes enh = enhancers of CD11b/CD18 adhesion to fibrinogen, primary screen, K562 cells, luminescence; Integrin beta-2 (Homo sapiens) + Integrin alpha-M (Homo sapiens), P05107+P11215; ATPlite luminescence; activation, % at 10 µM; 93,000 tested, 0.07% active; AID 1499, 2009;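 active = 10 µM primary screen giving 50% or more activity, confirmed by 40% or more on retest at that dose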
# CYP2C19 inh = blockers of cytochrome P450 2C19 activity – biochemical, luminescence, ADME assay, primary screen. CYP2C19 Supersomes, luciferin-H EGE luminescence, 30 min. 96,000 tested, 21% active. inhibition, % at 5 µM;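 active = CYP2C19 inhibition above a set limit at 5 µM in the primary screen, cut at about 50% in these data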
# A number is an active result; - = inactive; . = no result shown.
SMILES,CYP2C9 inhib,CYP2C19 act,CYP2C9 activ,Mac1 fbg inh,CD11b adhes enh,CYP2C19 inh
Cc1ccc(-c2nnc(SCC#CCOC(=O)c3cccs3)o2)cc1,-,-,-,-,-,-
COc1cccc(NC(=O)C2C3C=CC(O3)C2C(=O)NCc2cccnc2)c1 (stereo not drawn),-,-,-,-,-,-
CCOC(=O)c1nc[nH]c1C,-,-,-,-,-,-
Cc1ccc(N2C(=O)NC(NC(=O)C(C)(C)C)(C(F)(F)F)C2=O)cc1 (stereo not drawn),.,.,.,-,-,.
O=C(Nc1ccc2c(c1)OCO2)Nc1ccc(Cl)cc1Cl,-,-,-,-,-,-
Cc1ccc2nc(SCC(=O)Nc3nnc(SCC(N)=O)s3)[nH]c2c1,-,-,-,-,-,-
O=C(COc1ccc(S(=O)(=O)NC2CCCCC2)cc1Cl)NCc1ccc2c(c1)OCO2,98.5,-,-,-,-,94.0
CC1CCCN(S(=O)(=O)c2ccc(NC(=O)CN3CCN(C)CC3)cc2)C1 (stereo not drawn),-,-,-,-,-,-
O=S(=O)(NCc1csc(-c2cccnc2)n1)c1ccc(Cl)s1,62,-,-,-,-,76
Cc1ccc(Cl)c(OCC(=O)OCC(=O)NC2CCCc3ccccc32)c1 (stereo not drawn),.,.,.,-,-,.
O=C(OCc1ccc2c(c1)OCO2)c1ccc(S(=O)(=O)N2CCCC2)cc1,97,-,-,-,-,83
C=CCSc1nc(N)c(C(=O)Nc2ccccc2OC)cc1C(=O)Nc1ccccc1,61,-,-,-,-,-
COc1ccc(NC(=O)C(=O)N2N=C(C(C)C)CC2(O)C(F)(F)F)cc1 (stereo not drawn),-,-,-,.,.,-
CC(NS(C)(=O)=O)C(c1cccs1)N1CCN(C)CC1 (stereo not drawn),-,-,-,-,-,-
COc1nc(N(c2ccccc2)c2ccccc2)nc(-n2ccnc2)n1,64,-,-,-,-,86
COc1cccc(CN(CC(=O)NC2CCCC2)C(=O)Cn2nnc(-c3cccs3)n2)c1,97,-,-,-,-,66
Cc1nc(NCCCO)c(C#N)c2c1COC(C)(C)C2,-,-,-,-,-,-
CCc1cc2c(SCC(=O)c3cccs3)ncnc2s1,-,-,-,-,-,-
O=[N+]([O-])c1ccc(N/N=C/c2cn(-c3ccccc3)nc2-c2ccccc2)cc1,-,-,-,.,.,-
N#Cc1c(SCC(N)=O)nc(-c2ccccc2)c2c1CCCC2,-,-,-,-,-,-
COc1ccc(C(N)=S)cc1,.,.,.,-,-,.
O=C(Cn1ncc2c(=O)oc3ccccc3c21)NC1CC1,-,-,-,-,-,-
Cc1ccc(OCc2nc(C#N)c(NCc3ccc4c(c3)OCO4)o2)cc1,99,-,-,-,-,98
CN1CCc2c(sc3nc(SCC(N)=O)n(-c4ccccc4)c(=O)c23)C1,-,-,-,-,-,69
Cc1ccccc1NC(=O)c1ccc(CN2CCC(Cc3ccccc3)CC2)cc1,-,-,-,.,.,-
SMILES,CYP2C9 inhib,CYP2C19 act,CYP2C9 activ,Mac1 fbg inh,CD11b adhes enh,CYP2C19 inh
NS(=O)(=O)c1ccc(NC(=O)CSc2ccc3ccccc3n2)cc1,-,-,-,-,-,-
CSc1ccccc1NC(=O)c1ccc(Br)o1,-,-,-,-,-,57
CN1CC[n+]2cnc3ccccc3c21,-,-,-,.,-,-
O=C1NC(c2ccc3c(c2)OCO3)Oc2ccccc21 (stereo not drawn),79.1,-,-,-,-,95.9
COc1ccc(-c2nc(-c3ccc(NC(=O)c4ccc(Br)o4)cc3)no2)cc1OC,-,-,-,-,-,-
O=[N+]([O-])c1ccc(COc2ccc(-c3[nH]ncc3-c3ccc(Cl)cc3)c(O)c2)cc1,.,.,.,-,-,.
NC(=O)CSc1nnc(COc2ccccc2)n1C1CCCCC1,56,-,-,-,-,80
O=C(OCn1nnc2ccccc2c1=O)c1cccnc1Cl,-,-,-,-,-,59
CCc1c(C#N)c(SCCC(=O)Nc2ccc(F)cc2)nc2c1C(=O)CC(C)(C)C2,97,-,-,-,-,98
O=C(COc1ccccc1)Nc1ccccc1N1CCN(c2ccccc2)CC1,55.8,-,-,-,-,-
C=CCn1c(C(C)NC(=O)COC)nc2ccccc21 (stereo not drawn),-,-,-,-,-,-
CCCN(CCC)C(=O)Cn1c(=O)n(CCCCC(=O)NCc2ccco2)c(=O)c2ccccc21,69.4,-,-,-,-,-
Cc1ccc(-c2noc(CCC(=O)NC3CCN(Cc4ccccc4)CC3)n2)cc1,72,-,-,-,-,55
O=C(NC1CCCCCC1)c1cccnc1Sc1ccccc1,.,.,.,-,-,.
Cc1ccc(OCC2Cn3c(nc4c3c(=O)[nH]c(=O)n4C)O2)cc1 (stereo not drawn),-,-,-,-,-,-
C#CC[N+]1(CC#Cc2ccc(C)cc2)CCCCC1,.,.,.,-,-,.
COCCNC(=O)c1cc(-c2cccc(OC)c2)on1,-,-,-,-,-,-
O=C(NCc1ccc2c(c1)OCO2)c1ccc2c(c1)OCCO2,78,-,-,-,-,88
CCCCNC(=O)CN1C(=O)NC2NC(=O)NC21 (stereo not drawn),-,-,-,-,-,-
COc1ccc(-n2c(COc3ccccc3)nnc2SCC(N)=O)cc1,-,-,-,-,-,63
CCCCc1nnc(NC(=O)CSc2nc(=O)cc(N)n2-c2cccc(C)c2)s1,-,-,-,-,-,-
Cc1ccc(N2C(=O)C(Cl)=C(NCc3ccccc3)C2=O)c(C)c1,53,-,-,-,-,51
O=C1c2ccccc2NC(c2ccccc2)N1Cc1ccco1 (stereo not drawn),60,-,-,-,-,-
Cc1csc(NC(=O)C2CCCN(S(=O)(=O)c3ccc4c(c3)oc(=O)n4C)C2)n1 (stereo not drawn),-,-,-,-,-,52
CCC(c1nnnn1Cc1cccs1)N1CCN(c2nc3ccccc3s2)CC1 (stereo not drawn),-,-,-,-,-,-
Cc1ccc2c(c1)N(CC(=O)N(Cc1ccc3c(c1)OCO3)CC1CCCO1)C(=O)C(C)O2 (stereo not drawn),-,-,-,-,-,-
COc1ccc(S(=O)(=O)CCC(=O)NCCc2ccc(C)cc2)cc1,75,-,-,-,-,57
N/C(COc1cccc(C(F)(F)F)c1)=N\NC(=O)c1cccnc1Oc1ccccc1,-,-,-,-,-,-
